Most compounds without a hit are left out; they make up all but 3% or so of the library.
GDH-TPI counter: GDH-TPI coupling enzyme inhibitors, primary screen, artefact control for M. tuberculosis FBA inhibitor project, biochemical, absorbance, full deck; hit rate 1.2% among 360,000; AID 588335, 2011; GDH-TPI coupled enzyme counterscreen, NADH absorbance; inhibition, % at 4.8 µM; in the data active = inhibition above about 30%;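 also: 0% = DMSO wells and 100% = wells lacking the enzyme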
Mtb FBA inh: Mtb FBA enzyme inhibitors, primary screen, biochemical, fluorescence, strain H37Rv; inhibition, % at 1 µM; hit rate 2.3% among 360,000; Fructose-bisphosphate aldolase (Mycobacterium tuberculosis (strain ATCC 25618 / H37Rv)), …; purified M. tuberculosis FBA, fluorescence read-out; in the data active = inhibition above about 27%;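 also: 0% = vehicle and 100% = reference inhibitor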
Rv3671c protease: Rv3671c serine protease inhibitors, primary screen, biochemical, fluorescence polarization, M. tuberculosis H37Rv; AID 2606, 2010; P9WHR9; hit rate 0.048% among 320,000; inhibition, % at 5.96 µM; in the data active = inhibition above about 38%;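 also: extracellular domain of Rv3671c used as enzyme; 0% = enzyme with DMSO and 100% = no enzyme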
Target sequence (P9WHR9 whole entry, looked up, the tested form may be a part): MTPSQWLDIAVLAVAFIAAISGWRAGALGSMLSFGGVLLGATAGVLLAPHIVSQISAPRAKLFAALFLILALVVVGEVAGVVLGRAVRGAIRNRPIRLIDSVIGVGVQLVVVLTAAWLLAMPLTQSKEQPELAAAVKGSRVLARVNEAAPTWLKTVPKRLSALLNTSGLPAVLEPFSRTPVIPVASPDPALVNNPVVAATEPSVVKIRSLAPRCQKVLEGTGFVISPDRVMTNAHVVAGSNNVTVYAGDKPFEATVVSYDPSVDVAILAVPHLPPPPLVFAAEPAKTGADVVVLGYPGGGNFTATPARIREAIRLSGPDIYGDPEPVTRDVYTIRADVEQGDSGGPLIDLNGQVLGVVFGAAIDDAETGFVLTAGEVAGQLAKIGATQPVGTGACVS
FadD28 FP inh: inhibitors of FadD28 bisubstrate probe binding, primary screen, biochemical, fluorescence polarization, single point. inhibition, % at 12.5 µM. hit rate 0.22% among 360,000. Mycobacterium tuberculosis FadD28 fatty-acid-AMP ligase; in the data active = inhibition above about 8.5%, passing the limit was not always enough
BioA inh: M. tuberculosis BioA enzyme inhibitors, primary screen, biochemical, plate reader, single point, HTS. purified M. tuberculosis BioA enzyme. inhibition, % at 9.99 µM. hit rate 0.096% among 360,000. AID 602481, 2012. 7,8-diaminopelargonic acid synthase BioA (Mycobacterium tuberculosis); in the data active = inhibition above about 40%
* hit, by the source's call.

Results for COc1ccccc1NC(=O)N1C[C@@H](O)COC[C@@H]2O[C@H](CC(=O)NCCc3ccccc3)CC[C@H]21 ?
BioA inh: -2.3

Results for C[C@H]1CN([C@@H](C)CO)C(=O)Cc2cc(NC(=O)Nc3ccc(F)cc3)ccc2O[C@H]1CN(C)C(=O)NC1CCCCC1 ?
BioA inh: 1.4

How did Cc1ccc(/C=N/NC(=O)c2c[nH]c3ccccc23)s1 do in these assays?
GDH-TPI counter: 48.9*; Mtb FBA inh: -0.7; Rv3671c protease: -0.3; FadD28 FP inh: -2.3; BioA inh: 1.5

Results for CCN(CC)c1ccc(/C=N/NC(=O)CCC(=O)NCc2ccccc2)c(O)c1 ?
GDH-TPI counter: 39.9*; Mtb FBA inh: 4.8; Rv3671c protease: -0.7; FadD28 FP inh: -0.8

How did CCc1ccc(/C=C2/C(=O)NC(=O)N2C(C)=O)cc1 do in these assays?
GDH-TPI counter: 40.0*; Mtb FBA inh: 0.6; Rv3671c protease: 6.7; FadD28 FP inh: 0.5; BioA inh: 0.0

What do the screens show for `COCCNC(=O)c1cc2c(=O)n3cccc(C)c3nc2n1C`?
GDH-TPI counter: 9.0; Mtb FBA inh: 18.6; Rv3671c protease: -2.7; FadD28 FP inh: 0.1; BioA inh: -0.7

What do the screens show for `CC1(C)Cc2c(c(=S)nc(-c3ccccc3)n2CCN2CCOCC2)CO1`?
GDH-TPI counter: 50.6*; Mtb FBA inh: 2.1; Rv3671c protease: 1.5; FadD28 FP inh: 0.5

What do the screens show for `Cc1cc(N2CCN(C)CC2)nc2ccc(NC(=S)NCCC(C)C)cc12`?
GDH-TPI counter: 13.9; Mtb FBA inh: 6.1; Rv3671c protease: -3.7; FadD28 FP inh: -1.1; BioA inh: 1.9

What do the screens show for `CCCCn1nc2cc(C(=O)NCc3cc(C(F)(F)F)cc(C(F)(F)F)c3)ccc2c1OCC`?
GDH-TPI counter: 12.1; Mtb FBA inh: 18.0; Rv3671c protease: -7.0; FadD28 FP inh: -2.0; BioA inh: -1.0

Results for CCn1cc(/C=C(\NC(=O)c2ccc(OC)c(OC)c2)C(=O)NCCCN2CCOCC2)c2ccccc21 ?
GDH-TPI counter: 40.9*; Mtb FBA inh: 3.4; FadD28 FP inh: -2.4; BioA inh: 5.8

How did CC(=NCCO)c1c(O)n(C2CCCCC2)c(=O)[nH]c1=O do in these assays?
GDH-TPI counter: -1.5; Mtb FBA inh: 2.2; Rv3671c protease: -0.9; FadD28 FP inh: 0.6; BioA inh: 0.7

What do the screens show for `C[C@H](CO)N1C[C@H](C)[C@H](CN(C)C(=O)[C@@H]2CCCN2C)OCc2ccccc2-c2c(n(C)c3ccccc23)C1=O`?
BioA inh: -2.5

How did Cc1noc(NS(=O)(=O)c2ccc(NC(=O)c3ccc(N(C)C)cc3)cc2)c1C do in these assays?
GDH-TPI counter: 32.2*; Mtb FBA inh: 2.7; Rv3671c protease: 2.3; FadD28 FP inh: -1.7; BioA inh: -0.8

What do the screens show for `O=C(C[C@H]1CC[C@@H](NC(=O)CCN2CCCCC2)[C@H](CO)O1)NCc1ccc(Cl)c(Cl)c1`?
BioA inh: 2.8

Results for O=c1oc2c(CN3CCOCC3)c(O)c(Cl)cc2c2c1CCCC2 ?
GDH-TPI counter: 18.8; Mtb FBA inh: active; Rv3671c protease: -3.3; FadD28 FP inh: inconclusive; BioA inh: 3.5

How did O=C(O)c1cc(O)ccc1N=Nc1ccccc1 do in these assays?
GDH-TPI counter: 24.2; Mtb FBA inh: -7.8; Rv3671c protease: -2.5; FadD28 FP inh: -1.8

How did N#Cc1nc(-c2ccc(Cl)cc2)oc1NCC1CCCO1 (stereo unspecified) do in these assays?
GDH-TPI counter: 0.6; Mtb FBA inh: 153.9*; Rv3671c protease: -1.1; FadD28 FP inh: 0.1; BioA inh: 1.2

What do the screens show for `CCOc1cc(/C=N/n2cnnc2)ccc1O`?
GDH-TPI counter: 33.9*; Mtb FBA inh: 2.6; Rv3671c protease: -6.0; FadD28 FP inh: -2.0; BioA inh: -1.5

How did C[C@@H]1CCCCO[C@H](CN(C)C(=O)C2CCCCC2)[C@H](C)CN([C@@H](C)CO)C(=O)c2cc(NC(=O)c3ccncc3)ccc2O1 do in these assays?
BioA inh: 0.7

Results for CCc1cc(=O)oc2cc(OC(=O)c3ccco3)ccc12 ?
GDH-TPI counter: 3.1; Mtb FBA inh: active; Rv3671c protease: -3.5; BioA inh: -1.0

What do the screens show for `CCN(CC)c1ccc(-c2nnc(SCC(=O)N(CCOC)c3c(N)n(CC(C)C)c(=O)[nH]c3=O)o2)cc1`?
GDH-TPI counter: 47.2*; Mtb FBA inh: -1.8; Rv3671c protease: -3.4; FadD28 FP inh: -2.5

Results for O=c1c2ccccc2oc2c1ccc1ccccc12 ?
GDH-TPI counter: 3.6; Mtb FBA inh: 36.0*; FadD28 FP inh: 0.2; BioA inh: -1.6

How did COc1ccc(-c2cn3cccnc3n2)cc1NC(=O)C1CC1 do in these assays?
GDH-TPI counter: 8.3; Mtb FBA inh: 10.7; Rv3671c protease: -1.8; FadD28 FP inh: 1.5; BioA inh: -0.2

Results for O=c1c2ccccc2oc2ccccc12 ?
GDH-TPI counter: 11.8; Mtb FBA inh: 1.5; FadD28 FP inh: -0.6; BioA inh: -1.6

Results for COc1cccc(C(=O)Nc2cccnc2)c1 ?
GDH-TPI counter: 1.5; Mtb FBA inh: 0.6; Rv3671c protease: 6.5; FadD28 FP inh: 1.5

How did O=C(N/N=C/c1ccc[nH]1)c1c[nH]c2ccccc12 do in these assays?
GDH-TPI counter: 32.2*; Mtb FBA inh: 2.4; FadD28 FP inh: -0.2; BioA inh: -3.1

What do the screens show for `Cc1cc(Cl)ccc1OCC(=O)Nc1ccc(CN2CCOCC2)cc1`?
GDH-TPI counter: 1.4; Mtb FBA inh: -0.2; FadD28 FP inh: -0.2; BioA inh: -1.2

Results for O=C1NC(=S)N/C1=C\C=C\c1ccccc1 ?
GDH-TPI counter: 33.2*; Mtb FBA inh: 1.1; Rv3671c protease: 4.5; FadD28 FP inh: 0.3; BioA inh: -1.6

How did Nc1ccc(C(=O)Nc2ccc3nc(-c4cccnc4)[nH]c3c2)cc1 do in these assays?
GDH-TPI counter: 36.7*; Mtb FBA inh: -4.0; Rv3671c protease: 11.3; FadD28 FP inh: -2.5; BioA inh: 12.9

Results for CN(C)C(=O)c1cccc(-c2ccc3c(c2)[C@H]2[C@H](CCN2C(=O)c2ccncc2)[C@H](CO)N3C)c1 ?
BioA inh: 0.8

Results for CSc1ccc(CN2CCN(C(=O)Cc3ccccc3)CC2)cc1 ?
GDH-TPI counter: 31.0*; Mtb FBA inh: 2.3; Rv3671c protease: 4.6; FadD28 FP inh: 0.2; BioA inh: 2.1

How did CNC[C@@H]1OCCCC[C@@H](C)Oc2ccc(NC(=O)c3ccccc3)cc2C(=O)N([C@@H](C)CO)C[C@@H]1C do in these assays?
BioA inh: 11.5

How did COc1ccccc1COc1ccc2c(C)c(CCC(=O)O)c(=O)oc2c1C do in these assays?
GDH-TPI counter: 3.5; Mtb FBA inh: 16.1; Rv3671c protease: -4.3; FadD28 FP inh: -7.2; BioA inh: -1.6
